Our source for the Potency values is PubChem BioAssay (Tox21).

A short description of experiment [1]: qHTS assay to identify aromatase inhibitors - cell viability counter screen (AID 743084).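 Note: cells stimulated with testosterone during compound exposure; nearly all actives have a fitted effect of over 55% in size.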
Experiment [2] deals with Aryl hydrocarbon receptor (Homo sapiens) (UniProt P35869). The experiment is described as follows: qHTS assay to identify small molecule that activate the aryl hydrocarbon receptor (AhR) signaling pathway (AID 743085).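 For activation: HG2L7.5c1 human HepG2 liver cells with stably integrated DRE-driven firefly reporter; series mostly up to about 70 µM.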 Note: nearly all actives have a fitted effect of over 15% in size. Note: potency is the fitted concentration of half-maximal effect. The method in brief: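 HepG2 cells (HG2L7.5c1) stably carrying a firefly luciferase reporter driven by 20 dioxin responsive elements were exposed to compound for 24 h at 37C after a 5 h settling period; luminescence rise (ONE-Glo) indicated activation.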

Experiment [3] is described as follows: qHTS assay to identify small molecule that activate the aryl hydrocarbon receptor (AhR) signaling pathway - cell viability counter screen (AID 743086). Note: series mostly up to about 70 µM; nearly all actives have a fitted effect of over 45% in size. An outline of the steps: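 Cytotoxicity counter screen: CellTiter-Fluor signal (30 min, 37 C) in 4000 HepG2 cells/well carrying the DRE-luciferase reporter, following 24 h compound exposure at 37 C.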
The target in experiment [4] is Peroxisome proliferator-activated receptor gamma (Homo sapiens) (UniProt P37231). The experiment can be described thus: qHTS assay to identify small molecule agonists of the peroxisome proliferator-activated receptor gamma (PPARg) signaling pathway (AID 743094; active = well fitted activation curve with a large enough effect in the signal ratio in the repeat runs, not every such curve was filed as active; the % refers to the signal ratio). An outline of the steps:
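Cells from the PPARg UAS-bla HEK293H line are plated and incubated 5 h at 37C. Compounds in DMSO are pinned in and left 17 h at 37C. LiveBLAzer B/G substrate is then added for 1 h at room temperature before fluorescence is measured.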

The target is the same in experiment [5]. The experiment is described as follows: qHTS assay to identify small molecule antagonists of the peroxisome proliferator-activated receptor gamma (PPARg) signaling pathway (AID 743191; calls by dose curve; note: nearly all actives have a fitted effect of over 30% in size; note: potency is the fitted concentration of half-maximal effect). The method in brief:
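Beta-lactamase reporter under UAS control in HEK293H PPARg-bla cells; compound treatment 17 h at 37C. Read-out: fluorescence intensity after 1 h room-temperature incubation with LiveBLAzer B/G FRET substrate.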

Experiment [6] can be described thus: qHTS assay to identify small molecule antagonists of the peroxisome proliferator-activated receptor gamma (PPARg) signaling pathway - cell viability counter screen (AID 743194). Note: nearly all actives have a fitted effect of over 55% in size. The method in brief:
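Viability was measured as CellTiter-Glo luminescence in GeneBLAzer PPARg UAS-bla HEK293H cells. These cells had been exposed 17 h at 37 C to compounds together with rosiglitazone at 50 nM final, with the beta-lactamase readout taken in the same wells.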

Experiment [7] in a line: qHTS assay for small molecule agonists of the antioxidant response element (ARE) signaling pathway (AID 743202; active = well fitted activation curve with a large enough effect in the signal ratio in the repeat runs, not every such curve was filed as active; the % refers to the signal ratio). An outline of the steps:
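After 16 hours of compound treatment at 37 C, HepG2 cells with a stably integrated ARE-driven beta-lactamase reporter were loaded 2 hours at room temperature with LiveBLAzer B/G FRET substrate and fluorescence intensity measured.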

Experiment [8] is described as follows: qHTS assay for small molecule agonists of the antioxidant response element (ARE) signaling pathway - cell viability counter screen (AID 743203; calls by dose curve; note: nearly all actives have a fitted effect of over 55% in size). An outline of the steps: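 Cytotoxicity was tested in parallel with the ARE reporter screen. ARE-bla HepG2 cells were exposed to compounds for 16 hrs, and viability was taken from CellTiter-Glo luminescence.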
Experiment [9] in a line: qHTS assay for small molecule activators of the heat shock response signaling pathway - cell viability counter screen (AID 743209). Note: nearly all actives have a fitted effect of over 50% in size. The method in brief: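 Cytotoxicity counter screen run in parallel with the HSE beta-lactamase reporter, using the same wells. HeLa HSE-bla cells received compound for 5 h at 37 C; ATP-based CellTiter-Glo luminescence was measured after 30 min at room temperature.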

Experiment [10] is described as follows: qHTS assay for small molecule activators of the heat shock response signaling pathway (AID 743210; active = well fitted activation curve with a large enough effect in the signal ratio in the repeat runs, with a control signal flat, not every such curve was filed as active; the % refers to the signal ratio; note: series mostly up to about 63 µM). An outline of the steps: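 Compound exposure lasted 5 h at 37 C in HeLa cells carrying a heat-shock-element-driven beta-lactamase reporter. Read-out: fluorescence intensity after 2.5 h room-temperature loading with LiveBLAzer B/G FRET substrate.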

Each structure is given as a SMILES string. Several values for one entry are separate records, joined by “and”; a condition that tells them apart may be missing. Identical values can stand only once. Results filed as inconclusive are left out. Activity calls are given as the source filed them. Unless noted, calls come from the whole dose curve; as a rule, active = well fitted curve in the direction sought with a large enough effect in the repeat runs; inconclusive = weak or mixed curves; inactive = no such curve, though single readings can be large; an effect the other way counts as inactive or inconclusive.

Peroxisome proliferator-activated receptor gamma (Homo sapiens), sequence (P37231 whole entry, looked up): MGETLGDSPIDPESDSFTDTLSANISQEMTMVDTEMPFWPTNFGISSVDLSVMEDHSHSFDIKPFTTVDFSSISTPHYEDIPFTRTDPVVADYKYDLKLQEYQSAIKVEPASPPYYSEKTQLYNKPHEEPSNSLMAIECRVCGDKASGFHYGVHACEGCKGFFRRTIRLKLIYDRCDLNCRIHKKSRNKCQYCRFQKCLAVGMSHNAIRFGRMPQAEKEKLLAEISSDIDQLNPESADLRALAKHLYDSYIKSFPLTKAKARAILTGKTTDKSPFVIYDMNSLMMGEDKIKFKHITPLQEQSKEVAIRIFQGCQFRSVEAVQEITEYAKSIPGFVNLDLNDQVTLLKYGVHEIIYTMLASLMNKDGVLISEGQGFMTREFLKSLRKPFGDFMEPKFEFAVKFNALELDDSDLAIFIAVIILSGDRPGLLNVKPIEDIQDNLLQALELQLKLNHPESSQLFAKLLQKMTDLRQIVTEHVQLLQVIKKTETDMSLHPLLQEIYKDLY
Aryl hydrocarbon receptor (Homo sapiens), sequence (P35869 whole entry, looked up): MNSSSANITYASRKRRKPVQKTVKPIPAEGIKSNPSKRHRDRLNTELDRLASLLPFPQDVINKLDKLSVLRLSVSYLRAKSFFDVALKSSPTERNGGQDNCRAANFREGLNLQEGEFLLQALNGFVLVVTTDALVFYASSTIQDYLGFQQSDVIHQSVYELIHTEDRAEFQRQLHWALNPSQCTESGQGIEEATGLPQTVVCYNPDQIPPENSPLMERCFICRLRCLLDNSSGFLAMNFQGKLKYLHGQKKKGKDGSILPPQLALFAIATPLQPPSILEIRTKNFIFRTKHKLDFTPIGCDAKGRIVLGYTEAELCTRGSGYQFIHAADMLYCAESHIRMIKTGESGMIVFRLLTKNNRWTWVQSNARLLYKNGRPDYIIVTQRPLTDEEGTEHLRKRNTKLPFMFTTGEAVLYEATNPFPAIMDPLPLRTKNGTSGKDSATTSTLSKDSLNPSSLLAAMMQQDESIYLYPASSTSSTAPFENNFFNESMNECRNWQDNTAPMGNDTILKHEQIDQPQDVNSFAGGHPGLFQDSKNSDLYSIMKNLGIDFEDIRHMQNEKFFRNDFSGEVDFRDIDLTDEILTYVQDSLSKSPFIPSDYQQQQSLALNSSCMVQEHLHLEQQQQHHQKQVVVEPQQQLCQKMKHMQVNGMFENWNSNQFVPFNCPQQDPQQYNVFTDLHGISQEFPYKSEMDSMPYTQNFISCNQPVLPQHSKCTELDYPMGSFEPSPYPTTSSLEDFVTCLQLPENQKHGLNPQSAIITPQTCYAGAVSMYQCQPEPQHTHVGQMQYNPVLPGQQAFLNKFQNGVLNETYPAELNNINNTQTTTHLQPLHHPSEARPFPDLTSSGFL

In the case of `CC1COc2c(N3CCN(C)CC3)c(F)cc3c(=O)c(C(=O)O)cn1c23` (stereo unspecified), the Potency result in experiment [1], in [2], in experiment [3], in experiment [4], in experiment [5] and in experiment [6] was “inactive” throughout. In addition, the Potency result in experiment [7], in experiment [8], in experiment [9] and in experiment [10] was “inactive” each time.
With `CCN1CCCC1CNC(=O)c1cc(S(=O)(=O)CC)c(N)cc1OC` (stereo unspecified), the Potency result in [1], in [2], in experiment [3], in experiment [4], in [5] and in [6] was “inactive” each time. Also, the Potency result in experiment [7], in [8], in experiment [9] and in experiment [10] was “inactive” each time.
As to `NC12CC3CC(CC(C3)C1)C2`, the Potency result in experiment [1], in experiment [2], in experiment [3], in experiment [4], in experiment [5] and in [6] was “inactive” each time. The Potency entry in experiment [7] and in [8] was “inactive” each time.
With `CC(C)CCOCc1ccccc1`, the Potency entry in experiment [1], in [2], in [3], in [4], in experiment [5] and in experiment [6] was “inactive” each time. Further, the Potency result in experiment [7], in experiment [8], in experiment [9] and in experiment [10] was “inactive” in each case.
Consider `CC(=O)C1=C(C)[C@@H]2C[C@@]3(C1)[C@H](C)CC[C@H]3C2(C)C`, for which the Potency entry in [1], in [2], in experiment [3], in experiment [4], in [5] and in experiment [6] was “inactive” each time. The Potency result in experiment [7], in experiment [8], in [9] and in experiment [10] was “inactive” throughout.
As for `Cc1ccnc2c1NC(=O)c1cccnc1N2C1CC1`, the Potency result in experiment [1], in [2], in experiment [3], in experiment [4], in [5] and in experiment [6] was “inactive” throughout. Further, the Potency result in experiment [7], in experiment [8], in experiment [9] and in [10] was “inactive” each time.
Take `O=C(O)CP(=O)(O)O`: the Potency result in [1], in experiment [2], in experiment [3], in experiment [4], in experiment [5] and in experiment [6] was “inactive” in each case. Moreover, the Potency result in [7], in experiment [8], in experiment [9] and in [10] was “inactive” in each case.
As to `O=C1NCC2(CCN(CCc3ccccc3)CC2)O1`, the Potency entry in experiment [1], in [2], in experiment [3], in experiment [4], in experiment [5] and in experiment [6] was “inactive” throughout. Also, the Potency entry in experiment [7], in experiment [8], in experiment [9] and in experiment [10] was “inactive” throughout.
On to `CC(=O)CC(=O)Nc1ccc2[nH]c(=O)[nH]c2c1`, for which the Potency entry in experiment [1], in experiment [2], in experiment [3], in experiment [4], in experiment [5] and in experiment [6] was “inactive” each time. Also, the Potency result in experiment [7], in experiment [8], in experiment [9] and in experiment [10] was “inactive” throughout.
Turning to `O=C(OCc1ccccc1)c1ccc(O)cc1`, the Potency result in [1], in experiment [2], in experiment [3], in [4], in experiment [6] and in experiment [7] was “inactive” throughout. Moreover, the Potency result in experiment [8], in experiment [9] and in [10] was “inactive” each time. In addition, the Potency in experiment [5] is 43.6 µM (active).
Take `CCCNC(C)C(=O)Nc1ccccc1C` (stereo unspecified): the Potency result in [1], in [2], in experiment [3], in experiment [4], in [5] and in [6] was “inactive” throughout. Moreover, the Potency result in experiment [7], in experiment [8], in [9] and in experiment [10] was “inactive” in each case.
Regarding `OCCN1CCNCC1`, the Potency entry in experiment [1], in experiment [2], in [3], in experiment [4], in experiment [5] and in [6] was “inactive” throughout. Also, the Potency entry in experiment [7], in [8], in experiment [9] and in experiment [10] was “inactive” in each case.
Turning to `CCC[C@H](N[C@@H](C)C(=O)N1[C@H](C(=O)O)C[C@@H]2CCCC[C@@H]21)C(=O)OCC`, the Potency result in experiment [1], in experiment [2], in experiment [3], in experiment [4], in [5] and in [6] was “inactive” throughout. The Potency entry in experiment [7], in [8], in [9] and in experiment [10] was “inactive” each time.
As to `O=C(Cl)c1cccc(C(=O)Cl)c1`, the Potency entry in [1], in experiment [2], in experiment [3], in [4], in [5] and in experiment [6] was “inactive” in each case. The Potency entry in experiment [7], in [8], in experiment [9] and in experiment [10] was “inactive” in each case.
`CCn1c2ccccc2c2cc(N)ccc21`: the Potency result in experiment [1], in [3], in [4], in experiment [5], in experiment [6] and in experiment [7] was “inactive” each time. The Potency entry in experiment [8] was “inactive”. In addition, the Potency in experiment [2] is 9.59 µM (active) and 9.69 µM (active) and 3.06 µM (active).
With `Cc1scc2c1N(C(=O)CN1CCN(C)CC1)c1ccccc1NC2=O`, the Potency result in [1], in experiment [2], in [3], in experiment [4], in [5] and in [6] was “inactive” in each case. Further, the Potency entry in experiment [7], in [8], in [9] and in experiment [10] was “inactive” each time.
As for `COC(=O)/C=C/c1ccccc1`, the Potency result in experiment [1], in [2], in experiment [3], in experiment [4], in experiment [5] and in [6] was “inactive” in each case. Also, the Potency entry in [7], in experiment [8], in experiment [9] and in experiment [10] was “inactive” in each case.
Consider `COC(=O)c1cccc(C(=O)OC)c1`, for which the Potency entry in experiment [1], in experiment [2], in experiment [3], in experiment [4], in experiment [5] and in experiment [6] was “inactive” throughout. Also, the Potency result in experiment [7], in experiment [8], in experiment [9] and in experiment [10] was “inactive” in each case.
In the case of `CCCCN(CCO)CCCC`, the Potency entry in experiment [1], in [2], in experiment [3], in experiment [4], in experiment [5] and in [6] was “inactive” each time. Besides, the Potency result in [7], in experiment [8], in experiment [9] and in experiment [10] was “inactive” throughout.
Turning to `C[N+]1([O-])CCOCC1`, the Potency entry in experiment [1], in [2], in experiment [3], in experiment [4], in experiment [5] and in experiment [6] was “inactive” throughout. For the same molecule, the Potency result in experiment [7], in [8], in experiment [9] and in [10] was “inactive” each time.
In the case of `CC1COC(=O)O1` (stereo unspecified), the Potency entry in experiment [1], in experiment [2], in experiment [3], in experiment [4], in experiment [5] and in experiment [6] was “inactive” each time. Moreover, the Potency entry in experiment [7], in [8], in [9] and in experiment [10] was “inactive” in each case.
On to `NCCCCCC(=O)O`, for which the Potency entry in [1], in experiment [2], in [3], in [4], in experiment [5] and in experiment [6] was “inactive” each time. Further, the Potency result in [7], in [8], in experiment [9] and in experiment [10] was “inactive” throughout.
